Source: PubChem BioAssay AID1159580 (chemical genetic matrix, 2015)
The whole screen tested about 5,500 compounds, of which about 2,000 (36%) were called active. About 18% were inconclusive and are not listed. Cut-off read from the data, not from the text of the source: active = normalized growth mostly below about 0.91 (no sharp cut-off); inconclusive = no clear call, values can overlap the other calls; inactive = mostly above about 0.92. The list shows a part of the results.

Experiment: chemical genetic growth profiling, strain panel (AID 1159580);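 note: tested at 20 µM; growth read once vehicle control cultures reached saturation at 30 °C; 1 = growth at the plate median or of vehicle wells; lower values mean less growth of the strain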
Conditions: S. cerevisiae deletion strains, growth OD

Measured: normalized growth

CCC(=O)Nc1ccc(Cl)c(Cl)c1
inactive: locus YAL013W, strain DEP1, active compounds read low 0.99 | locus YAL021C, strain ccr4, active compounds read low 0.975 | locus YAL026C, strain drs2, active compounds read low 0.994 | locus YAL030W, strain snc1, active compounds read low 1.01 | locus YBL061C, strain skt5, active compounds read low 0.978 | locus YBR009C, strain hhf1, active compounds read low 0.982 | locus YBR021W, strain FUR4, active compounds read low 0.952 | locus YBR023C, strain chs3, active compounds read low 0.988 | locus YBR171W, strain sec66, active compounds read low 0.983 | locus YBR229C, strain ROT2, active compounds read low 1 | locus YBR231C, strain swc5, active compounds read low 0.982 | locus YBR279W, strain paf1, active compounds read low 0.99 | locus YCL011C, strain gbp2, active compounds read low 0.983 | locus YCL016C, strain dcc1, active compounds read low 0.989 | locus YCL029C, strain bik1, active compounds read low 1.01 | locus YCL061C, strain MRC1, active compounds read low 0.986 | locus YCL069W, strain vba3, active compounds read low 0.996 | locus YCR088W, strain abp1, active compounds read low 0.99 | locus YDL005C, strain med2, active compounds read low 0.981 | locus YDL035C, strain GPR1, active compounds read low 0.988 | locus YDL040C, strain nat1, active compounds read low 0.99 | locus YDL074C, strain BRE1, active compounds read low 0.898 | locus YDL101C, strain DUN1, active compounds read low 0.999 | locus YDL134C, strain PPH21, active compounds read low 1 | locus YDL185W, strain tfp1, active compounds read low 0.99 | locus YDL192W, strain arf1, active compounds read low 0.994 | locus YDR001C, strain nth1, active compounds read low 0.989 | locus YDR069C, strain doa4, active compounds read low 0.971 | locus YDR101C, strain arx1, active compounds read low 0.991 | locus YDR137W, strain rgp1, active compounds read low 1.03 | locus YDR150W, strain NUM1, active compounds read low 0.998 | locus YDR159W, strain sac3, active compounds read low 0.959 | locus YDR162C, strain NBP2, active compounds read low 0.985 | locus YDR195W, strain ref2 0.956 | locus YDR297W, strain sur2, active compounds read low 0.988 | locus YDR318W, strain mcm21, active compounds read low 0.996 | locus YDR334W, strain swr1, active compounds read low 0.996 | locus YDR335W, strain msn5, active compounds read low 0.988 | locus YDR388W, active compounds read low 1 | locus YDR392W, strain spt3, active compounds read low 0.98 | locus YDR502C, strain sam2, active compounds read low 0.998 | locus YEL003W, strain gim4, active compounds read low 0.992 | locus YEL037C, strain rad23, active compounds read low 1 | locus YEL061C, strain CIN8 (second series), active compounds read low 0.978 | locus YEL061C, strain CIN8, active compounds read low 0.994 | locus YER016W, strain bim1, active compounds read low 0.991 | locus YER110C, active compounds read low 0.996 | locus YER111C, strain swi4, active compounds read low 0.989 | locus YER155C, strain BEM2 (second series), active compounds read low 0.998 | locus YER155C, strain BEM2, active compounds read low 1.01 | locus YER167W, strain BCK2, active compounds read low 1 | locus YFR010W, strain ubp6, active compounds read low 0.993 | locus YGL078C, strain dbp3, active compounds read low 1.01 | locus YGL086W, strain mad1, active compounds read low 0.997 | locus YGL167C, strain pmr1, active compounds read low 0.984 | locus YGL173C, strain kem1, active compounds read low 0.978 | locus YGL227W, strain vid30, active compounds read low 0.988 | locus YGL240W, strain doc1, active compounds read low 0.96 | locus YGL248W, strain PDE1, active compounds read low 0.993 | locus YGL253W, strain hxk2, active compounds read low 1 | locus YGR078C, strain PAC10, active compounds read low 0.961 | locus YGR135W, strain pre9, active compounds read low 0.982 | locus YGR229C, strain SMI1, active compounds read low 0.958 | locus YGR252W, strain gcn5, active compounds read low 0.874 | locus YHR013C, strain ard1, active compounds read low 0.971 | locus YHR027C, strain rpn1, active compounds read low 0.994 | locus YHR030C, strain SLT2, active compounds read low 0.978 | locus YHR079C, strain IRE1 (second series), active compounds read low 0.999 | locus YHR094C, strain hxt1, active compounds read low 1 | locus YHR129C, strain ARP1, active compounds read low 0.988 | locus YHR142W, strain chs7, active compounds read low 1 | locus YHR200W, strain rpn10, active compounds read low 1 | locus YIL066C, strain RNR3, active compounds read low 0.991 | locus YIL073C, strain SPO22, active compounds read low 1.01 | locus YIL125W, strain kgd1, active compounds read low 1 | locus YIR030C, strain dcg1, active compounds read low 1 | locus YJL092W, strain hpr5, active compounds read low 0.985 | locus YJL095W, strain BCK1 (second series), active compounds read low 0.996 | locus YJL095W, strain BCK1, active compounds read low 0.924 | locus YJL115W, strain asf1, active compounds read low 0.992 | locus YJL129C, strain trk1, active compounds read low 0.968 | locus YJL134W, strain LCB3, active compounds read low 0.986 | locus YJL154C, strain vps35, active compounds read low 0.998 | locus YJL164C, strain tpk1, active compounds read low 1.01 | locus YJL166W, strain qcr8, active compounds read low 0.986 | locus YJL168C, strain set2, active compounds read low 1 | locus YJL187C, strain SWE1 (second series), active compounds read low 1.01 | locus YJL187C, strain SWE1, active compounds read low 0.984
